Results reported in PubChem BioAssay (NCATS).
Inconclusive results are not listed. Where a call stands in place of a potency, no number is given. Activity calls are given as the source filed them. Unless noted, calls follow the shape of the dose curve; as a rule, active = well fitted curve in the direction sought with a large enough effect; inconclusive = small, poorly fitted or top-dose-only effect, or another doubt; inactive = no such curve, though single readings can be large; an effect the other way counts as inactive or inconclusive.

Tests used:
[1] = qHTS Assay for Lipid Storage Modulators (AID 1519; calls by dose curve); conditions: Drosophila S3 cells, BODIPY lipid droplet/cell ratio, laser cytometry, cells loaded with oleic acid; for activity change, negative = inhibition: at 57.5 µM (top of the series)
Procedure, shortened: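 Cells seeded at 5,000 per well were treated with compounds over a concentration series and loaded with oleic acid (400 uM, as added). Lipid droplet fluorescence (488 nm excitation, 500-530 nm channel) was read by laser-scanning cytometry and normalized to 20 uM Triacsin C.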

[2] = target: Ubiquitin carboxyl-terminal hydrolase 1 (Homo sapiens) (UniProt O94782); experiment: Inhibitors of USP1/UAF1: Pilot qHTS (AID 504865); conditions: purified USP1/UAF1, Ub-rhodamine cleavage fluorescence; series mostly up to 114 µM;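 also: rhodamine fluorescence freed from ubiquitin-rhodamine substrate followed over time; top concentration of the series differs between compounds; nearly all actives have a fitted effect of over 35% in size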
Ubiquitin carboxyl-terminal hydrolase 1 (Homo sapiens), sequence (O94782 whole entry, looked up): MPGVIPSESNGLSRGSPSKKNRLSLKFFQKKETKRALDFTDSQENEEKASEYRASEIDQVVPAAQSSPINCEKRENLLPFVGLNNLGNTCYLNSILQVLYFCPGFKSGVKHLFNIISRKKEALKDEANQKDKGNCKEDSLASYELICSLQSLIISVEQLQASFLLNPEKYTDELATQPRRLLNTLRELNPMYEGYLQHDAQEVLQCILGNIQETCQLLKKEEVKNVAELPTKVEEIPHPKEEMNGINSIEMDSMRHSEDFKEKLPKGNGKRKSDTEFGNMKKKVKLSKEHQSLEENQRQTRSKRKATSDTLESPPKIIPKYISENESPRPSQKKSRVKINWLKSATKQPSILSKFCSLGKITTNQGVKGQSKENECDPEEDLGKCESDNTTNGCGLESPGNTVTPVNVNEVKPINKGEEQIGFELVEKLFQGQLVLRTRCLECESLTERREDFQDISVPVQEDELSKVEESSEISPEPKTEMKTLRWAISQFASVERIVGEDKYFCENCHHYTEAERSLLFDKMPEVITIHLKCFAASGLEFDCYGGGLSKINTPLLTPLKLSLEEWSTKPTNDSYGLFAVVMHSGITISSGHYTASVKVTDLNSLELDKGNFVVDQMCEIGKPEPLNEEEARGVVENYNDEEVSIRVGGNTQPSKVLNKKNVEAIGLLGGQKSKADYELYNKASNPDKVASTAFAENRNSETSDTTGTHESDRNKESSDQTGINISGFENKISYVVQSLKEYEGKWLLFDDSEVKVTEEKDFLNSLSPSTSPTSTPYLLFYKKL
Procedure, shortened: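 USP1/UAF1 complex (1nM) preincubated with compound 15 min at room temperature, then Ub-Rho substrate (150nM final) added. Fluorescence read kinetically at 480/540 nm, 6 reads every 60 seconds. Buffer: 50mM HEPES pH 7.8, 0.5mM EDTA, 0.1 mg/ml BSA, 1mM TCEP, 0.01% Tween-20.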

[3] = Cell Viability - LYMP1-002 - Assay at 24 hr (AID 993); conditions: LYMP1-002 lymphoblastoid cells viability; series mostly up to 92.2 µM
Procedure, shortened: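 CellTiter-Glo luminescence (intracellular ATP) after 24 h compound exposure, 37 C, in LYMP1-002 human lymphoblastoid cells; decreased ATP taken as cytotoxicity. AC50 from standard Hill fit of concentration-response curves.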

[4] = Cell Viability - LYMP1-002 - Assay at 40 hr (AID 994); conditions: LYMP1-002 lymphoblastoid cell viability; series mostly up to 92.2 µM; also: nearly all actives have a fitted effect of over 60% in size
Procedure, shortened: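 qHTS cytotoxicity; 2500 cells/well, 5 hr 37 C settle, compound 40 hr 37 C. CellTiter-Glo, 30 min RT, luminescence (ATP). Concentration-response, Hill fit → AC50. Pos. ctrl tetraoctylammonium bromide.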

[5] = qHTS Assay for Identification of Small Molecule Inducers of Hypoxia Response (AID 2120; active = well fitted curve in the direction sought with a large enough effect in the signal ratio, with a control signal flat, not every such curve was filed as active; the % refers to the signal ratio); conditions: hypoxia response reporter cells, beta-lactamase ratio readout; series mostly up to 104 µM
Procedure, shortened: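 Read-out: CCF4 FRET emission ratio 460nm/530nm (excitation 405nm), converted to %Activity, with AC50 fitted across a compound titration. ME-180 cells carried an HRE-driven beta-lactamase reporter; compound exposure 17 h, 37 degrees C.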

[6] = target: Estrogen receptor (Homo sapiens) (UniProt P03372); experiment: qHTS assay for small molecule agonists of estrogen receptor alpha signaling (AID 588514; calls by dose curve; also: nearly all actives have a fitted effect of over 70% in size); conditions: ER-alpha-UAS-bla HEK293, beta-lactamase ratio, 18 h, percent of full estradiol response, vehicle zero; series mostly up to 76.8 µM
Estrogen receptor (Homo sapiens), sequence (P03372 whole entry, looked up): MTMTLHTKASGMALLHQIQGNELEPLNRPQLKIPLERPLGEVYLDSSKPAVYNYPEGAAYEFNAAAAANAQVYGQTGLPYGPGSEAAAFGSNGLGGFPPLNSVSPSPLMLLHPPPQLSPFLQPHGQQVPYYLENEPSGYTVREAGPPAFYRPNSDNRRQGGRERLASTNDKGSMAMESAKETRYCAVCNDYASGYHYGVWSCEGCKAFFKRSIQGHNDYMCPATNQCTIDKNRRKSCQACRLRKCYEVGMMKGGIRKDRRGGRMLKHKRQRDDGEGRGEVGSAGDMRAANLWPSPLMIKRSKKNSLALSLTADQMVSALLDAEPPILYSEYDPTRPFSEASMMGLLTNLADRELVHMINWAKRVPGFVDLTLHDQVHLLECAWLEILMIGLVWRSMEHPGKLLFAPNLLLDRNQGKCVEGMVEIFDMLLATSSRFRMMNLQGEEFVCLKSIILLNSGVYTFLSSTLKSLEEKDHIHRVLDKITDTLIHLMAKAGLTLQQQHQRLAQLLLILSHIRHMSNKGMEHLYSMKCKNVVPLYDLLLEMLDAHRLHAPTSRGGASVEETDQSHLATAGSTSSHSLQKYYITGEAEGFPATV
Procedure, shortened: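 Read-out: CCF4 fluorescence from a beta-lactamase reporter in ER-alpha-UAS-bla HEK 293 cells after 18 hrs of compound exposure at 37 C. Normalized to 20 nM 17-beta-estradiol (100%) and DMSO (0%).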

[7] = target: Androgen receptor (Homo sapiens) (UniProt P10275); experiment: qHTS assay for small molecule antagonists of androgen receptor signaling (AID 588516; active = well fitted curve in the direction sought with a large enough effect in the signal ratio, with a control signal flat, not every such curve was filed as active; the % refers to the signal ratio; also: potency is read from the fitted curve at half-maximal effect); conditions: AR-UAS-bla HEK293, beta-lactamase ratio, antagonist mode, 16 h; series mostly up to 76.8 µM
Androgen receptor (Homo sapiens), sequence (P10275 whole entry, looked up): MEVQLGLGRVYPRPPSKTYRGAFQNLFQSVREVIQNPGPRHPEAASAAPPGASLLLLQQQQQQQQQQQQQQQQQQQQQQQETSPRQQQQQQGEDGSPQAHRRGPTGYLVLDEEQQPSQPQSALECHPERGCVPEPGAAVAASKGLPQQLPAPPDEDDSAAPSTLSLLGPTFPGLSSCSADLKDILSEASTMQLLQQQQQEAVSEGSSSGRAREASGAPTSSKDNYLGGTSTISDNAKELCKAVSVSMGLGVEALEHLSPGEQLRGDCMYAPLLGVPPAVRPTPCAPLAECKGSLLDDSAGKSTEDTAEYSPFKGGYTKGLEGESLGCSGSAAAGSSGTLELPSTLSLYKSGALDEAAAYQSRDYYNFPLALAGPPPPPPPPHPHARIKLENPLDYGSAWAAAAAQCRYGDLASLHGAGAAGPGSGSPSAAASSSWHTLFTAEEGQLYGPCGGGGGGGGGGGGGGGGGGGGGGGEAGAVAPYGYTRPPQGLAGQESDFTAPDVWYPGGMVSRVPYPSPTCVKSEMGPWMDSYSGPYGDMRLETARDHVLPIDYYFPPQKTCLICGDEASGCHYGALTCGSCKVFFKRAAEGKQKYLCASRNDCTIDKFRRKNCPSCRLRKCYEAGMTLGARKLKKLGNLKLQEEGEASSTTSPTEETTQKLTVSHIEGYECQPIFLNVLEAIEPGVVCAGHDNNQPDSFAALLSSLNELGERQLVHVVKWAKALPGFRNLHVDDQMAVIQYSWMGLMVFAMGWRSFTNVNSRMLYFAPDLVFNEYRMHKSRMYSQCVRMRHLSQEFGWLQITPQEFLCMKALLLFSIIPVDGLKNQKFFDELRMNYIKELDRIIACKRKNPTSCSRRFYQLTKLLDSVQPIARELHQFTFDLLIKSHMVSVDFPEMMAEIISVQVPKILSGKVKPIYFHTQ
Procedure, shortened: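 AR-UAS-bla-GripTite HEK 293 cells (2000/well, 5 h at 37 C) received compound titrations, then R1881 at 10 nM final; after 16 h at 37 C, CCF4 dye 2 h RT, beta-lactamase fluorescence read; IC50 from Hill fits.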

[8] = target: Glucocorticoid receptor (Homo sapiens) (UniProt P04150); experiment: qHTS assay for small molecule agonists of glucocorticoid receptor signaling (AID 588532; active = well fitted curve in the direction sought with a large enough effect in the signal ratio, with a control signal flat; the % refers to the signal ratio); conditions: HeLa MMTV-bla, beta-lactamase ratio, agonist, 18 h; stronger effect = higher value; percent of dexamethasone control, DMSO zero
Glucocorticoid receptor (Homo sapiens), sequence (P04150 whole entry, looked up): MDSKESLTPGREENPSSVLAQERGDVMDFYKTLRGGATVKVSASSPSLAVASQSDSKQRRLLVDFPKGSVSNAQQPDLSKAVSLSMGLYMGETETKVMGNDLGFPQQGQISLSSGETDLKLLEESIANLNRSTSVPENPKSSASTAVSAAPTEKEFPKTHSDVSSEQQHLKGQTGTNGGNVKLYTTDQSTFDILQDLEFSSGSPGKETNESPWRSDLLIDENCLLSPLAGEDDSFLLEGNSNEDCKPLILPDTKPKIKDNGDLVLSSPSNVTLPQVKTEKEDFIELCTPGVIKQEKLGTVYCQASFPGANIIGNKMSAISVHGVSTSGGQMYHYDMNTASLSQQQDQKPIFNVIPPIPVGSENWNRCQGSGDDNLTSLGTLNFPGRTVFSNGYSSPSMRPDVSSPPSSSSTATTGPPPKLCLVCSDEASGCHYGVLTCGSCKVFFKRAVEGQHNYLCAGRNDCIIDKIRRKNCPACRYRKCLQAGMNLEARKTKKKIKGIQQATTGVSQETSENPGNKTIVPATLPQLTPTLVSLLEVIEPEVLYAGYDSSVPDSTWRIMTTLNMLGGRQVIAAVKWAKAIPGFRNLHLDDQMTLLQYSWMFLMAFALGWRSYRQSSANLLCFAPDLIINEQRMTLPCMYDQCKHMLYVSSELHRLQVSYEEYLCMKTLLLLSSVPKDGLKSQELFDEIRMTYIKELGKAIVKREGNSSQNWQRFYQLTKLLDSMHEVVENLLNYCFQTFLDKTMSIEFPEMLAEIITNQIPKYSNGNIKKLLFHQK
Procedure, shortened: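 Titration series, up to 92 uM, applied to GRE-bla HeLa cells for 18 h at 37 C. Detection by CCF4 FRET substrate after 2 h at RT.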

[9] = target: Glucocorticoid receptor (Homo sapiens) (UniProt P04150); experiment: qHTS assay for small molecule antagonists of glucocorticoid receptor signaling (AID 588533; active = well fitted inhibition curve with a large enough effect in the signal ratio, with a control signal flat, not every such curve was filed as active; the % refers to the signal ratio;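 also: cells stimulated with 2 nM dexamethasone as agonist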); conditions: HeLa MMTV-bla, GRE beta-lactamase ratio, antagonist mode, 18 h; series mostly up to 76.8 µM
Procedure, shortened: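 Antagonist-mode qHTS: compound titrations added to GRE-bla HeLa cells, then dexamethasone 2 nM final; 18 h, 37 C. CCF4 FRET fluorescence normalized to dexamethasone and DMSO; IC50 from Hill fit.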

[10] = qHTS assay for small molecule antagonists of peroxisome proliferator-activated receptor delta signaling (AID 588535; active = well fitted inhibition curve with a large enough effect in the signal ratio, with a control signal flat, not every such curve was filed as active; the % refers to the signal ratio;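 as to max response: cells co-treated with a PPAR-delta agonist as stimulator during compound exposure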); conditions: HEK293T PPARd-UAS-bla, beta-lactamase FRET ratio, 18 h; 460 nm channel
Procedure, shortened: (§1)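 Compounds tested in titration on PPAR-delta-UAS-bla HEK293T cells grown in charcoal/dextran-stripped serum (2%); beta-lactamase activity read via CCF4 emission at 460 and 530 nm.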

[11] = target: Peroxisome proliferator-activated receptor delta (Homo sapiens) (UniProt Q03181); experiment: as above; conditions: HEK293T PPARd-UAS-bla, beta-lactamase FRET ratio, 18 h; series mostly up to 76.7 µM
Procedure, shortened: as §1

[12] = target: Peroxisome proliferator-activated receptor gamma (Homo sapiens) (UniProt P37231); experiment: qHTS assay for small molecule agonists of peroxisome proliferator-activated receptor gamma signaling (AID 588536; active = well fitted curve in the direction sought with a large enough effect in the signal ratio, with a control signal flat, not every such curve was filed as active; the % refers to the signal ratio); conditions: HEK293 PPARg-UAS-bla, beta-lactamase ratio, 16 h, percent of rosiglitazone response, DMSO as zero; series mostly up to 76.7 µM
Peroxisome proliferator-activated receptor gamma (Homo sapiens), sequence (P37231 whole entry, looked up): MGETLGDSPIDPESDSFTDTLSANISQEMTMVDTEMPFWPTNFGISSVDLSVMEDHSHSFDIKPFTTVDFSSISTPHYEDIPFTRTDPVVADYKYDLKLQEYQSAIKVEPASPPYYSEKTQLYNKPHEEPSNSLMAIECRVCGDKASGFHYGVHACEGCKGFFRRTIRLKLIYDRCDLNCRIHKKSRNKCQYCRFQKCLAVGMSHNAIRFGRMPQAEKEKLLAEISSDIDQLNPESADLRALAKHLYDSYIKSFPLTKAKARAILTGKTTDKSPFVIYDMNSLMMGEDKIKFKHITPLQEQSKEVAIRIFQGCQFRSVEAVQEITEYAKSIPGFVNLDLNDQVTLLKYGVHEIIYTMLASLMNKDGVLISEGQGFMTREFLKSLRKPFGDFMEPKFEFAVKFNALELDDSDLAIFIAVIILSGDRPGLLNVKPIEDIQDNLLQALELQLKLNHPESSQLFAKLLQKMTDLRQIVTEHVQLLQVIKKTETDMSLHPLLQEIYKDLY
Procedure, shortened: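 Using GeneBLAzer HEK293 cells, response was quantified by CCF4 fluorescence and normalized between basal DMSO (0%) and rosiglitazone 2 uM (100%); curves yielded half-maximal stimulation concentration and efficacy.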

[13] = target: Vitamin D3 receptor (Homo sapiens) (UniProt P11473); experiment: qHTS assay for small molecule antagonists of vitamin D receptor signaling (AID 588541; calls by dose curve;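 also: receptor activated by calcitriol during compound treatment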); conditions: HEK293T VDR-UAS-bla, beta-lactamase ratio, antagonist mode; series mostly up to 76.7 µM
Vitamin D3 receptor (Homo sapiens), sequence (P11473 whole entry, looked up): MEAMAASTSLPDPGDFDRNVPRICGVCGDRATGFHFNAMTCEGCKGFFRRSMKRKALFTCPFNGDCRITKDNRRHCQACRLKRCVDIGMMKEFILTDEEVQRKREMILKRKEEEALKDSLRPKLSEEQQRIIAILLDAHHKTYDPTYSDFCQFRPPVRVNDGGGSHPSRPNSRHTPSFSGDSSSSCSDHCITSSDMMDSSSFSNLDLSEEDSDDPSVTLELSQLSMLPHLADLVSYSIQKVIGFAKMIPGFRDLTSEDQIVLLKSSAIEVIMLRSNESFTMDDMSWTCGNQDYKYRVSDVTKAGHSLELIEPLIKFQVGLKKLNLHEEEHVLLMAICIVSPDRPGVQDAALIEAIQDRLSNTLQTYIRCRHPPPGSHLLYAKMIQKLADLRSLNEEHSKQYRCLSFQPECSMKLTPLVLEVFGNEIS
Procedure, shortened: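 VDR-UAS-bla HEK293T cells (2000/well, 2% charcoal-stripped FBS) were treated with titrated compounds plus 1-alpha,25-dihydroxyvitamin D3 (50 nM or 3 nM final) for 16 h at 37 C. CCF4 beta-lactamase fluorescence was read; Hill fits gave IC50.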

[14] = target: Vitamin D3 receptor (Homo sapiens) (UniProt P11473); experiment: qHTS assay for small molecule agonists of vitamin D receptor signaling (AID 588543; calls by dose curve); conditions: HEK293T VDR-UAS-bla, beta-lactamase ratio, 16 h; series mostly up to 76.8 µM
Procedure, shortened: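 GeneBLAzer VDR-UAS-bla HEK293T cells in 2% charcoal-stripped FBS medium were dosed with compound titrations for 16 h at 37 °C; CCF4 β-lactamase readout (405 nm ex, 460/530 nm em). EC50 and efficacy from Hill fits, normalized to 50 nM calcitriol (100%) and DMSO (0%).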

[15] = qHTS assay for small molecule agonists of retinoid X receptor alpha signaling (AID 588544); conditions: HEK293T RXRa-UAS-bla, beta-lactamase reporter, 18 h; 530 nm emission
[16] = target: alpha-glucosidase (Oryza sativa, rice) (UniProt Q653V4); experiment: Counterscreen for Glucocerebrosidase Inhibitors: qHTS Assay for Rice alpha-Glucosidase at pH 5.0 (AID 997); conditions: rice alpha-glucosidase enzyme activity; series mostly up to 76.9 µM
Procedure, shortened: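 Endpoint fluorogenic assay at pH 5.0: compounds (0.7 nM to 77 uM) titrated against 4 nM rice enzyme and 400 uM 4-MU-alpha-glucoside for 20 min at room temperature; NaOH/glycine stop, read ex 365/em 440 nm, Hill-fitted AC50.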

[17] = target: ATP-dependent 6-phosphofructokinase (Trypanosoma brucei brucei) (UniProt O15648); experiment: qHTS Assay to Find Inhibitors of T. brucei phosphofructokinase: hit validation (AID 492961);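 also: luminescence reports ADP formed as PFK phosphorylates fructose-6-phosphate with ATP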; conditions: T. brucei PFK, ADP-Glo luminescence; series mostly up to 51.4 µM
ATP-dependent 6-phosphofructokinase (Trypanosoma brucei brucei), sequence (O15648 whole entry, looked up): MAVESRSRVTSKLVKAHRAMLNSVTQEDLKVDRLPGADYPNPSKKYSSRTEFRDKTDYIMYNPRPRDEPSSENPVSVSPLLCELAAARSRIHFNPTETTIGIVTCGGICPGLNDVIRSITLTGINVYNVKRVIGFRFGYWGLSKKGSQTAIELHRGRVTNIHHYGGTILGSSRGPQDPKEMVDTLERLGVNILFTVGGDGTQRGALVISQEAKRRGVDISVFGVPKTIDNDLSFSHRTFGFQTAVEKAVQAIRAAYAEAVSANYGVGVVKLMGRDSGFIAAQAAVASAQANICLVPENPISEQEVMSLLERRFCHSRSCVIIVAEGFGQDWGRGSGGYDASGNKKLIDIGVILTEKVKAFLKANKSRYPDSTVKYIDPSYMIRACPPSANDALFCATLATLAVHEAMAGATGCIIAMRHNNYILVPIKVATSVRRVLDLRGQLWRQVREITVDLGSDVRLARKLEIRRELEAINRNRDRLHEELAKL
Procedure, shortened: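 Percent activity derived from corrected luminescence, normalized between 0x and 1x enzyme controls, then fitted to concentration-response curves. Conditions: 1.25 nM PFK, 0.1 mM ATP, 0.5 mM F6P, 45 min RT.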

[18] = target: DNA dC->dU-editing enzyme APOBEC-3G (Homo sapiens) (UniProt Q9HC16); experiment: qHTS for inhibitors of Vif-A3G interactions: Validation (AID 588379); conditions: Vif-A3G protein interaction assay; series mostly up to 46.1 µM
DNA dC->dU-editing enzyme APOBEC-3G (Homo sapiens), sequence (Q9HC16 whole entry, looked up): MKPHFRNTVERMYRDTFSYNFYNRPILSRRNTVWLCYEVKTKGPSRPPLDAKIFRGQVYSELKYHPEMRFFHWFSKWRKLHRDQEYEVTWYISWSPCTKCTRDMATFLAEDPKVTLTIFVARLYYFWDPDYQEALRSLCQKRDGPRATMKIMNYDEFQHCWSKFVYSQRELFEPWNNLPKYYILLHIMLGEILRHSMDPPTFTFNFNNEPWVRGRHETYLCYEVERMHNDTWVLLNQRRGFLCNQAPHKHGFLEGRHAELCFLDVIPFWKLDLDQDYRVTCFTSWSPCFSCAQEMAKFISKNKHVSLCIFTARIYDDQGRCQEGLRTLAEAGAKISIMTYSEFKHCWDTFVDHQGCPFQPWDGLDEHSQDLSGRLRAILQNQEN
Procedure, shortened: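 Yellow fluorescence (Ex 488, Em 500-530) of Vif-coexpressing HeLa A3G-eYFP cells, scanned by Acumen cytometer, reports blocked A3G degradation. Cells plated at 700/well overnight at 37 deg C before compound addition, then a further overnight compound incubation at 37 deg C.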

[19] = target: Androgen receptor (Homo sapiens) (UniProt P10275); experiment: qHTS assay for small molecule agonists of androgen receptor signaling (AID 588515; active = well fitted curve in the direction sought with a large enough effect in the signal ratio, with a control signal flat; the % refers to the signal ratio); conditions: AR-UAS-bla HEK293, beta-lactamase ratio, agonist 16 h; stronger effect = higher value
Procedure, shortened: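 Stimulation of an AR-responsive β-lactamase reporter in GripTite HEK293 cells was measured after 16 h compound exposure at 37 °C, via CCF4 fluorescence after 2 h RT. EC50 from Hill fits, normalized to R1881 at 30 nM.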

[20] = measured here: cell count channel max response
[21] = measured here: lipid channel max response

For `CC(=O)c1cc2c(cc1O)OC(C)(C)C=C2`, the activity change, negative = inhibition [1] was 18.6% (inactive), the max response [1, 20] was -14.4% and the max response [1, 21] was 0.328%. For the same molecule, the outcome [2] was “inactive”.
With `Cc1ccc(N)cc1O` the outcome [3] was “inactive”, the outcome [4] was “inactive” and the outcome [5] was “inactive”. For the same molecule, the outcome [6] was “inactive”, the Potency [7] was “inactive” and the activation [8] was 0.383% (inactive). For the same molecule, the outcome [9] was “inactive”, the max response [10] was -0.329% and the outcome [11] was “inactive”. The outcome [12] was “inactive”, the outcome [13] was “inactive” and the outcome [14] was “inactive”. It also gave a max response [15] of 6.75%.
For `CC(=O)O[C@H]1C(=O)[C@@]2(C)[C@H]([C@H](OC(=O)c3ccccc3)[C@]3(O)C[C@H](OC(=O)[C@H](O)[C@@H](NC(=O)c4ccccc4)c4ccccc4)C(C)=C1C3(C)C)[C@]1(OC(C)=O)CO[C@@H]1C[C@@H]2O`, the outcome [16] was “inactive”, the outcome [17] was “inactive” and the outcome [2] was “inactive”. For the same molecule, the outcome [18] was “inactive”, the outcome [6] was “inactive” and the activation [19] was -6.87% (inactive). For the same molecule, the Potency [7] was 50.1 nM (active), the outcome [14] was “inactive” and the max response [15] was -13.7%.
With `CC(C)C(N)C(=O)OCCOCn1cnc2c(=O)[nH]c(N)nc21` (stereo not given) the activity change, negative = inhibition [1] was 7.31% (inactive), the max response [1, 20] was 9.47% and the max response [1, 21] was 21.7%. The outcome [2] was “inactive”.
